Assay [1] is described as follows: NCI Yeast Anticancer Drug Screen. Data for the rad50 strain (AID 155).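 Further: 0% = growth of vehicle-only cultures of the same strain.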 The conditions noted are these: S. cerevisiae rad50 strain growth inhibition, stronger effect = higher value. The method in brief:
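Compounds were tested on a yeast strain with an engineered DNA damage repair alteration; the reported value is growth inhibition normalised to vehicle treatment.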

Assay [2] can be described thus: NCI Yeast Anticancer Drug Screen. Data for the mec2-1 strain (AID 157). The conditions noted are these: S. cerevisiae mec2-1 strain, stronger effect = higher value. The method in brief:
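Vehicle-treated cultures served as reference for growth inhibition of compound-exposed mec2-1 yeast.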

A short description of assay [3]: NCI Yeast Anticancer Drug Screen. Data for the sgs1 mgt1 strain (AID 161).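 Further: 0% = growth of cultures given vehicle only.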 The conditions noted are these: S. cerevisiae sgs1 mgt1 strain, stronger effect = higher value. The method in brief: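 Read-out: growth inhibition vs vehicle controls. Cells: mutant yeast strain deficient in DNA damage repair.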
Assay [4] is described as follows: NCI Yeast Anticancer Drug Screen. Data for the cln2 rad14 strain (AID 165).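 Further: 0% = growth equal to vehicle treated cultures.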 Conditions: S. cerevisiae cln2 rad14 strain, stronger effect = higher value. The method in brief: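 Each compound was tested on cln2 rad14 yeast. Inhibition of growth was calculated against vehicle-exposed controls.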
The nature of assay [5]: NCI Yeast Anticancer Drug Screen. Data for the bub3 strain (AID 167). The conditions noted are these: S. cerevisiae bub3 mutant strain, stronger effect = higher value. In a few lines:
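Growth of a checkpoint-deficient yeast mutant is measured after compound exposure. Values represent inhibition relative to vehicle.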

The nature of assay [6]: NCI Yeast Anticancer Drug Screen. Data for the mlh1 rad18 strain (AID 175). Conditions: S. cerevisiae mlh1 rad18 strain growth inhibition, stronger effect = higher value. In a few lines: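 Vehicle-treated cultures served as the reference for growth inhibition in a yeast strain carrying DNA damage repair alterations exposed to each compound.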
Where [7] appears, read: at 5.0 µM (retest, dose inferred, filed as 0.5).
The mark [8] stands for this setting: at 50.0 µM (retest, dose inferred, filed as 5.0).

About 79,000 compounds went through this panel and 15% of them were active in at least one assay; those are over-represented in the sample as a whole. Values without a mark were called inactive. Activity calls are given as the source filed them. No stated cut-off is given here; in the data, active means growth inhibition above about 70%; inactive means the rest.

In the case of `N#CI1OC(C(F)(F)F)(C(F)(F)F)c2ccccc21`, the growth inhibition in assay [1] (setting [7]) was 72% (active); in assay [1] (setting [8]), 98% (active); in assay [1] (at 50.0 µM), 45.2%; in assay [2] (setting [7]), 61%; in assay [2] (setting [8]) it was 99% (active); in assay [2] (at 50.0 µM), 92.2% (active). The growth inhibition in assay [3] (setting [7]) is 72% (active); in assay [3] (setting [8]) it was 99% (active); in assay [3] (at 50.0 µM) it was 87.7% (active); in assay [4] (setting [7]), 53%; in assay [4] (setting [8]), 99% (active); in assay [4] (at 50.0 µM), 88.6% (active). For the same compound, the growth inhibition was 91% (active) in assay [5] (setting [7]); 99% (active) in assay [5] (setting [8]); 86.6% (active) in assay [5] (at 50.0 µM); 87% (active) in assay [6] (setting [7]); 98% (active) in assay [6] (setting [8]); 92.3% (active) in assay [6] (at 50.0 µM).
With `C=CC(=O)Oc1ccccc1/C=C/C(=O)CCCCCC`, the growth inhibition in assay [1] (setting [7]) is 37%; in assay [1] (setting [8]), 95% (active); in assay [1] (at 50.0 µM), 96.5% (active); in assay [2] (setting [7]), 4%; in assay [2] (setting [8]), 98% (active); in assay [2] (at 50.0 µM), 97.5% (active). Besides, the growth inhibition is 14% in assay [3] (setting [7]); 88% (active) in assay [3] (setting [8]); 97.5% (active) in assay [3] (at 50.0 µM); -2% in assay [4] (setting [7]); 72% (active) in assay [4] (setting [8]); 62.8% in assay [4] (at 50.0 µM). For the same compound, the growth inhibition was 0% in assay [5] (setting [7]), 95% (active) in assay [5] (setting [8]) and 83.1% (active) in assay [5] (at 50.0 µM).
`OCCN=Cc1cccs1`: the growth inhibition in assay [1] (setting [7]) is 1%; in assay [1] (setting [8]), 3%; in assay [1] (at 50.0 µM) it was 8.85%; in assay [2] (setting [7]) it was -2%; in assay [2] (setting [8]), 5%; in assay [2] (at 50.0 µM), 2.8%. In addition, the growth inhibition was -1% in assay [3] (setting [7]); 2% in assay [3] (setting [8]); 2.05% in assay [3] (at 50.0 µM); 0% in assay [4] (setting [7]); 1% in assay [4] (setting [8]); 13.7% in assay [4] (at 50.0 µM). Moreover, the growth inhibition in assay [5] (setting [7]) is 1%; in assay [5] (setting [8]), 2%; in assay [5] (at 50.0 µM) it was 8.25%; in assay [6] (setting [7]), -25%; in assay [6] (setting [8]) it was 5%; in assay [6] (at 50.0 µM), 3.4%.
Regarding `CCCCCCCCCCCCCCCC(=O)N1CC[N+](C)(C)CC1`, the growth inhibition is 34% in assay [1] (setting [7]); 99% (active) in assay [1] (setting [8]); 99.3% (active) in assay [1] (at 50.0 µM); 5% in assay [2] (setting [7]); 100% (active) in assay [2] (setting [8]); 99.6% (active) in assay [2] (at 50.0 µM). Moreover, the growth inhibition is 73% (active) in assay [3] (setting [7]); 99% (active) in assay [3] (setting [8]); 60% in assay [3] (at 50.0 µM); 5% in assay [4] (setting [7]); 99% (active) in assay [4] (setting [8]); 98.2% (active) in assay [4] (at 50.0 µM). Moreover, the values for the growth inhibition in assay [5] (setting [7]), in assay [5] (setting [8]) and in assay [5] (at 50.0 µM) were 16%, 99% (active) and 99.2% (active), respectively.
For `CC(=O)Oc1ccc(C(C)(C)CC(C)(C)C)cc1`, the growth inhibition in assay [1] (setting [7]) was -1%; in assay [1] (setting [8]), 62%; in assay [1] (at 50.0 µM), 72.2% (active); in assay [2] (setting [7]) it was -1%; in assay [2] (setting [8]), 41%; in assay [2] (at 50.0 µM) it was 95.3% (active). The growth inhibition is -1% in assay [3] (setting [7]); 26% in assay [3] (setting [8]); 94.8% (active) in assay [3] (at 50.0 µM); -3% in assay [4] (setting [7]); 42% in assay [4] (setting [8]); 86.3% (active) in assay [4] (at 50.0 µM). The growth inhibition in assay [5] (setting [7]) was 0%; in assay [5] (setting [8]), 55%; in assay [5] (at 50.0 µM) it was 85.8% (active); in assay [6] (setting [7]), -1%; in assay [6] (setting [8]), 42%; in assay [6] (at 50.0 µM), 89.5% (active).
`CC1=C(CO)C(=O)O[C@@H]([C@@H](C)[C@H]2CC[C@H]3[C@@H]4C[C@@H](O)C5=CC=CC(=O)[C@]5(C)[C@H]4CC[C@]23C)C1`: the growth inhibition in assay [1] (setting [7]) is -2%; in assay [1] (setting [8]) it was 41%; in assay [1] (at 50.0 µM) it was 71.2% (active); in assay [2] (setting [7]), -24%; in assay [2] (setting [8]), 49%; in assay [2] (at 50.0 µM), 46%. The growth inhibition in assay [3] (setting [7]) was -1%; in assay [3] (setting [8]) it was -6%; in assay [3] (at 50.0 µM), 85.8% (active); in assay [4] (setting [7]), -1%; in assay [4] (setting [8]) it was 47%; in assay [4] (at 50.0 µM), 55.2%. Besides, the growth inhibition was 0% in assay [5] (setting [7]); 40% in assay [5] (setting [8]); 60.6% in assay [5] (at 50.0 µM); -22% in assay [6] (setting [7]); 36% in assay [6] (setting [8]); 90.5% (active) in assay [6] (at 50.0 µM).
`Cc1cc(C)nc(CCSS(=O)(=O)O)c1`: the growth inhibition is -4% in assay [1] (setting [7]); 5% in assay [1] (setting [8]); 12.7% in assay [1] (at 50.0 µM); -17% in assay [2] (setting [7]); 2% in assay [2] (setting [8]); -0.95% in assay [2] (at 50.0 µM). Further, the growth inhibition was 2% in assay [3] (setting [7]); 6% in assay [3] (setting [8]); 3.35% in assay [3] (at 50.0 µM); -1% in assay [4] (setting [7]); -8% in assay [4] (setting [8]); 0.65% in assay [4] (at 50.0 µM). Also, the growth inhibition in assay [5] (setting [7]) was -1%; in assay [5] (setting [8]) it was -6%; in assay [5] (at 50.0 µM), 40.9%; in assay [6] (setting [7]), 12%; in assay [6] (setting [8]), 6%; in assay [6] (at 50.0 µM), 5.85%.
For `CC1=NC(C)C(C)S1` (stereo unspecified), the growth inhibition in assay [1] (setting [7]) was -1%; in assay [1] (setting [8]), 3%; in assay [1] (at 50.0 µM), 9.45%; in assay [2] (setting [7]), 0%; in assay [2] (setting [8]), 0%; in assay [2] (at 50.0 µM), 5.5%. Further, the growth inhibition in assay [3] (setting [7]) was -1%; in assay [3] (setting [8]), 1%; in assay [3] (at 50.0 µM) it was -2.5%; in assay [4] (setting [7]) it was 4%; in assay [4] (setting [8]), 0%; in assay [4] (at 50.0 µM), 16.1%. Moreover, the growth inhibition in assay [5] (setting [7]) was 3%; in assay [5] (setting [8]) it was 3%; in assay [5] (at 50.0 µM) it was 55.9%; in assay [6] (setting [7]), 2%; in assay [6] (setting [8]) it was 4%; in assay [6] (at 50.0 µM), 12.7%.
With `COC1OC(CI)C(OC(c2ccccc2)(c2ccccc2)c2ccccc2)C(OC(c2ccccc2)(c2ccccc2)c2ccccc2)C1OC(c1ccccc1)(c1ccccc1)c1ccccc1` (stereo unspecified), the growth inhibition in assay [1] (setting [7]) was -14%; in assay [1] (setting [8]), -6%; in assay [1] (at 50.0 µM), 96.4% (active); in assay [2] (setting [7]), -17%; in assay [2] (setting [8]), -22%; in assay [2] (at 50.0 µM), 98.5% (active). The growth inhibition in assay [3] (setting [7]) was -8%; in assay [3] (setting [8]), -18%; in assay [3] (at 50.0 µM), 94.5% (active); in assay [4] (setting [7]), -10%; in assay [4] (setting [8]), 14%; in assay [4] (at 50.0 µM), 97.8% (active). The figures for the growth inhibition in assay [5] (setting [7]), in assay [5] (setting [8]) and in assay [5] (at 50.0 µM) were 1%, -13% and 97% (active), respectively.
For the compound `CCOC(=O)NC(=S)Nc1ccsc1`, the growth inhibition in assay [1] (setting [7]) was 0%; in assay [1] (setting [8]) it was -7%; in assay [1] (at 50.0 µM), 15.6%; in assay [2] (setting [7]), -4%; in assay [2] (setting [8]) it was -1%; in assay [2] (at 50.0 µM) it was 11.4%. Moreover, the growth inhibition is 1% in assay [3] (setting [7]); 0% in assay [3] (setting [8]); 11% in assay [3] (at 50.0 µM); 0% in assay [4] (setting [7]); -13% in assay [4] (setting [8]); 56.8% in assay [4] (at 50.0 µM). Further, the growth inhibition is -3% in assay [5] (setting [7]); 3% in assay [5] (setting [8]); 24.8% in assay [5] (at 50.0 µM); -7% in assay [6] (setting [7]); 0% in assay [6] (setting [8]); 29.9% in assay [6] (at 50.0 µM).

For the origin of these results see PubChem BioAssay (NCI).
